HCMV antiviral – human cytomegalovirus inhibition; HFF cells, HCMV-luciferase reporter, 72 h; hits give low values; actives 4.5% (n = 410,000); AID 1259415; activity change, negative = inhibition, % at 57.5 µM; in the data active = activity change below about -60%; inconclusive = no clear call, values can overlap the other calls; inactive = above about -39%
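Steps: HFFs plated, 16 h 37C; compounds added; HCMV-luciferase added to MOI 1 PFU/cell; 72 h 37C; OneGlo reagent, 5 min room temperature; luminescence read, normalized to controls.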
HCV inhibitor – blocks hepatitis C virus; Huh7.5.1 HCVcc-Cre infection, luciferase reporter, 44 h; Potency, µM (series often up to 41.8 µM), actives largely listed as inhibitors; actives 3.4% (n = 340,000)
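After 44 h co-culture of compound, cells and HCVcc-Cre (~0.5 moi), substrate is added for 15 min at room temperature and luciferase measured over 15 sec. Cells were seeded at 1,000/well and pre-cultured 4 h.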
SARS PLpro yeast – blocks SARS-CoV papain-like protease in a yeast assay | S. cerevisiae expressing SARS-CoV PLpro, growth rescue | Potency, µM (highest dose often 32.9 µM), usual class: activators | actives 0.19% (n = 330,000) | AID 485353; calls by dose curve; also: nearly all actives have a fitted effect of over 55% in size
Sm TGR block – blocks Schistosoma mansoni thioredoxin glutathione reductase | Q962Y6 | purified TGR, DTNB reduction, TNB absorbance 405 nm | Potency, µM (series often up to 114 µM), usual class: inhibitors | actives 3% (n = 360,000); also: nearly all actives have a fitted effect of over 60% in size
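First, TGR (20 nM dispensed) and NADPH were mixed with compound. Second, a 15 min room-temperature incubation followed. Third, further NADPH and then DTNB were added to start the reaction. Finally, TNB absorbance was monitored kinetically.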
Pf growth 48h – inhibits P. falciparum growth in the first generation, 48 h | P. falciparum luciferase growth in erythrocytes, 48 h | actives 5.9% (n = 310,000) | Potency, µM (doses to about 28.7 µM), usual class: inhibitors | AID 504832
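Erythrocytes infected with P. falciparum carrying an integrated firefly luciferase reporter (2% hematocrit, 0.1% parasitemia final) were exposed to compounds in RPMI 1640 with 0.5% Albumax at 37 C, 5% CO2. Growth inhibition was scored as reduced luminescence.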
Pf growth 96h – P. falciparum growth inhibition at 96 hours. P. falciparum luciferase reporter growth, 96 h. Potency, µM (titrated, usually from 28.7 µM), actives largely listed as inhibitors. actives 6.9% (n = 320,000)
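Erythrocytes infected with luciferase-expressing P. falciparum were dispensed at 2% hematocrit and 0.05% parasitemia (final), then incubated with compounds 96 hours at 37 C in 5% CO2. Luminescence after detection reagent addition reported growth.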
Numbers stand for hits; – = inactive; ? = inconclusive; · = not tested or not shown; ! = a repeat was not active; [ ] = another dose, or the depositor's remark. A selection: hits, their analogues and other compounds. The true share with any hit is near 15%. Unless noted, calls follow the shape of the dose curve; as a rule, active = well fitted curve in the direction sought with a large enough effect; inconclusive = small, poorly fitted or top-dose-only effect, or another doubt; inactive = no such curve, though single readings can be large; an effect the other way counts as inactive or inconclusive.

SMILES | HCMV antiviral | HCV inhibitor | SARS PLpro yeast | Sm TGR block | Pf growth 48h | Pf growth 96h
COC(=O)c1ccc(NC(=O)CSc2nccn2Cc2ccc(Cl)cc2)cc1 | – | · | · | – | · | ·
O=C(O)COc1ccc(/C=N/NC(=O)COc2nsnc2N2CCOCC2)cc1 | – | – | – | – | – | –
COc1cccc(C(=O)NCCS(=O)(=O)NCc2cccs2)c1 | – | – | – | – | – | ?
Cc1ccc(Cn2c(C3CCCN3c3nc(-c4cc(Cl)c(N)c(Cl)c4)cs3)nc3cc(C(=O)NCCCO)ccc32)cc1 (configuration not stated) | – | 1.4µM | · | · | · | ·
CCOC(CCNC(=O)c1cn(CC(C)C)c(=O)c2c1c1ccccc1n2C)OCC | – | – | – | – | – | 0.52µM
O=C(Nc1nc2c(F)cc(F)cc2s1)c1ccc(S(=O)(=O)N2CCc3ccccc32)cc1 | -99 | · | · | – | · | ·
COc1cc(CNC(C)C23CC4CC(CC(C4)C2)C3)ccc1OCC(=O)NC(C)(C)C (configuration not stated) | ? | ? | – | – | 10µM | –
Cc1c(CN2CCC(CO)(Cc3cccc(C(F)(F)F)c3)CC2)c2ccccc2n1C | -99 | ? | – | – | 3.7µM | ?
CCOc1ccc(N(C)C(=O)CS(=O)(=O)c2cccc3nsnc23)cc1 | – | · | · | – | · | ·
CCC(=O)Nc1ccc(N2CCCCC2)c(C(=O)Nc2ccc(OC)cc2)c1 | -81 | ? | – | – | – | ?
COc1ccc(Nc2ncnc3ccc(C)cc23)cc1 | -72 | – | – | – | ? | 12µM
CN(C)CCNC(=O)c1cccc(-c2cnc3c(NC=O)cc(-c4cccc(F)c4)cn23)c1 | -87 | · | · | · | · | ·
Cc1ccc(-c2nc(CNC(=O)c3ccco3)cs2)cc1 | – | ? | – | ? | – | ?
CCCCCC(=O)Nc1ccc(N2CCOCC2)c(S(=O)(=O)Nc2ccc(OC)cc2)c1 | – | ? | · | – | 15µM | ?
CC1(C)CC(N2CCCC2)=CC(=[N+]2CCCC2)C1 | -94.2 | – | – | – | 1.47µM | 0.329µM
CCc1nc(N2CCN(C(=O)c3ccco3)CC2)c(C#N)c2c1COC(C)(C)C2 | – | 22µM | – | – | 10µM | ?
O=C1NC(c2ccccc2)C(C(=O)c2cccs2)=C1O (configuration not stated) | – | – | – | – | – | 12µM
O=C(NCc1ccccc1)c1ccc(C(=O)N(C2CCCCC2)C2CCCCC2)cc1 | – | ? | – | – | · | 9.3µM
Cc1ccc(NC(=S)N2CCN(S(=O)(=O)c3ccccc3)CC2)cc1 | – | – | – | – | – | ?
Cc1ccccc1CN1CCN(C(=O)CC(C)C)CC1 | – | – | – | 50µM | – | 10µM
COc1cc2c(c(OC)c1OC)-c1ccc(SC)c(=O)cc1C(NC=O)CC2 (configuration not stated) | -97 | – | · | · | · | ·
COc1cc(CNc2ccc(S(N)(=O)=O)cc2)ccc1OCC(=O)NC1CCCCC1 | – | – | – | – | – | –
NC(=O)CSc1nnc(CSc2ncccn2)n1-c1ccccc1 | – | – | – | – | – | 13µM
Cc1cccc(Nc2nnc(SCC(=O)NCc3cccs3)s2)c1C | – | – | – | – | – | 6.57µM
O=C(O)C1=C[C@@H](c2ccccc2)C[C@@H](OCCCCO)O1 | – | – | · | · | · | ·
SMILES | HCMV antiviral | HCV inhibitor | SARS PLpro yeast | Sm TGR block | Pf growth 48h | Pf growth 96h
COc1ccc(-c2csc(N3N=C(C)C(C)C3=O)n2)cc1 (configuration not stated) | – | – | – | – | – | 12µM
CCc1nn(CC(=O)NCCCN(Cc2ccccc2)C(C)C)c(=O)c2cc3sccc3n12 | -63 | ? | – | – | – | ?
Nc1cc(C(=O)OCC(=O)NNC(=O)c2cccs2)ccc1Cl | – | – | – | – | – | –
COc1ccccc1N1CCN(Cc2cc(=O)c(OCC(=O)Nc3ccccc3)co2)CC1 | – | ? | – | – | 9.3µM | –
COc1ccc(-n2nnnc2CNC(=O)C(=O)c2c(C)[nH]c3ccccc23)cc1 | – | – | – | – | ? | –
CC(=O)Nc1nonc1-c1nc2ccccc2n1Cc1nnc(C)o1 | – | – | – | – | – | –
COc1cc(C(=O)N2CCN(S(=O)(=O)c3ccc(C)cc3)CC2)ccc1OCc1c(C)noc1C | – | – | – | – | 4.1µM | ·
COC(=O)C(Cc1ccc(O)cc1)NC(=O)Cn1cc(C)c(=O)[nH]c1=O (configuration not stated) | – | ? | · | · | · | ·
CCOc1ccc(C(=O)Nc2nnc(SCC(=O)NCC3CCCO3)s2)cc1OCC (configuration not stated) | – | · | – | – | – | –
O=[N+]([O-])c1ccc(CN2[C@H](COCc3ccccc3)C=CS2(=O)=O)cc1 | – | · | · | · | · | ·
CCOc1cc(N)c(Cl)cc1C(=O)NCC1CN(Cc2ccc(F)cc2)CCO1 (configuration not stated) | -66! | ? | · | · | 7.6µM | 6µM
COC(=O)/C=C/c1ccc2c(c1)OCO2 | – | – | – | – | ? | –
CC(C)[C@@H](C)/C=C/[C@@H](C)[C@H]1CC[C@@H]2[C@]1(C)CCC1[C@]23C=C[C@]2(C[C@@H](O)CC[C@]12C)N(c1ccc(F)cn1)O3 (some centres not stated) | – | · | · | · | · | ·
COc1ccc(C(=O)CSc2nnc(-c3cc4ccccc4cc3O)n2Cc2ccco2)cc1 | – | 11µM | – | ? | 2.3µM | –
COc1ccccc1N1CCN(C(=O)Cn2ncc3c2-c2cc(C)ccc2OC3)CC1 | – | · | · | – | · | ·
COc1ccc(N2CCN(CCCNC(=O)c3cc(Nc4ccccc4OC)nc4ccccc34)CC2)cc1 | ? | · | · | – | · | ·
COc1ccccc1Nc1nc(N)nc(CSC(=S)N2CCN(c3ccccc3)CC2)n1 | – | ? | – | – | ? | ?
CS(=O)(=O)c1ccc(C(=O)OCc2nnc(-c3ccc(Cl)cc3)o2)cc1[N+](=O)[O-] | · | ? | – | 2.5µM | – | –
O=S(=O)(c1ccc(NC(=S)NN=Cc2ccccc2O)cc1)N1CCCCC1 | -61 | ? | · | · | · | ·
Cc1ccc(S(=O)(=O)N2CCOC2C(Cl)(Cl)Cl)cc1 (configuration not stated) | ? | – | – | – | 8.3µM | –
O=S(=O)(Nc1c(S(=O)(=O)c2ccccc2)c2nc3ccccc3nc2n1C1CCCCC1)c1ccccc1 | – | – | – | – | 3.7µM | 9.3µM
CC(=O)c1ccc(NC(=O)c2cc(-c3ccc(Cl)c(Cl)c3)on2)cc1 | – | · | · | – | · | ·
O=C(N/N=C/c1c(O)n(CCC2=CCCCC2)c(=S)[nH]c1=O)c1ccccc1 | – | – | 11µM | – | – | –
CC(C)C(=O)NC(c1ccc([N+](=O)[O-])cc1)c1c(O)ccc2ccccc12 (configuration not stated) | – | – | – | – | 1.9µM | 2.6µM
CCCCN(C(=O)c1cc2c(s1)CCCC2)c1c(N)n(CCC)c(=O)[nH]c1=O | – | – | – | – | – | –
Cc1cccc(C)c1-n1nnnc1C1(C)CCC(=O)N1Cc1cccc(C(F)(F)F)c1 (configuration not stated) | – | · | · | · | · | ·
